Source: PubChem BioAssay
Sampled rows, rich in hits. Any-hit rate of the full collection: about 2.5%.
KLF5 inh – suppresses KLF5 promoter-driven expression | DLD-1 KLF5 promoter-luciferase reporter, luminescence | inhibition, % at 5 µM | 290,000 tested, 0.23% active;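 active = inhibition above a per-plate limit of that plate's mean compound inhibition plus 3 SD, cut at about 60% in these data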;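 also: higher means less KLF5 promoter-driven luciferase light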
Jurkat NFkB inh – inhibitors of the PMA/ionomycin-induced NF-kB reporter in Jurkat cells. PMA/ionomycin-induced NF-kB luciferase reporter, luminescence. 330,000 tested, 0.53% active. inhibition, % at 4 µM; in the data active = inhibition above about 50%
ANO1 activ – activators or potentiators of mouse TMEM16A chloride channel | 340,000 tested, 0.3% active | Q8BHY3 | HEK293 TMEM16A/YFP-H148Q/I152L, iodide quench fluorescence; active compounds read low | B-score at 10 µM;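 active = fluorescence-ratio B-score plate-corrected deviation score at least 3 library SD below zero, with starting fluorescence score within 5 deviations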;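 also: channel opened by trigger with iodide after compound preincubation; score built on the fluorescence ratio of max minus min over baseline; more negative score means more quench and so TMEM16A activation or potentiation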
697 NFkB inh – inhibitors of the PMA/ionomycin-induced NF-kB reporter in 697 B cells; 697 B-cell NF-kB luciferase reporter, 16 h; 330,000 tested, 0.33% active; inhibition, % at 4 µM; in the data active = inhibition above about 35%
TMEM16A inh – blocks the mouse calcium-activated chloride channel TMEM16A | Q8BHY3 | HEK293 TMEM16A/YFP iodide influx fluorescence, ionomycin | normalized B-score (activity score, 25-100; higher = stronger inhibition) at 10 µM | 310,000 tested, 1.2% active | AID 588511;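 active = ratio plate-corrected score three or more library SD toward inhibition, starting fluorescence score within five deviations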;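 also: score derived from kinetic fluorescence span divided by baseline fluorescence per well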
aSyn UTR inh – MLPCN primary screen, SNCA 5' untranslated region; alpha-synuclein 5'UTR reporter, inhibitor activity; inhibition, % (tested at 7.5 µM); 300,000 tested, 0.82% active; in the data active = inhibition above about 60%;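 also: H4 neuroglioblastoma cells stably carrying SNCA 5'UTR luciferase fusion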
Hits are given with their value; 0 = inactive; - = no result given.

SMILES	KLF5 inh	Jurkat NFkB inh	ANO1 activ	697 NFkB inh	TMEM16A inh	aSyn UTR inh
CCC(Sc1nc2cc(OC)c(OC)cc2c(=O)n1CCc1ccc(S(N)(=O)=O)cc1)C(=O)NCCOC (stereo unspecified)	0	0	-4.7	0	0	0
CCc1cc(/C(Cc2ccccn2)=N\O)c(O)cc1O	0	0	0	0	0	0
CCCn1c(SCC(=O)N(C2CCCCC2)C2CCS(=O)(=O)C2)n[nH]c1=O (stereo unspecified)	-	0	0	0	-	-
Cc1ccc(C23CC4CC(CC(C(=O)N(C)C)(C4)C2)C3)cc1	0	0	0	0	0	0
CCN(c1ccccc1)S(=O)(=O)c1ccc(Oc2ccc(-n3ccnc3)cc2)nc1	0	0	0	0	0	103
CC(C)CC(c1nnnn1C1CCCCC1)N1CCN(c2ncccn2)CC1 (stereo unspecified)	0	0	0	0	0	0
CCc1ccccc1NC(=O)C1CCN(C(=O)N2CCOc3ccccc32)CC1	0	0	0	0	0	0
CC(C)C[C@H]1CN=C(Nc2ccccc2)N1CCc1cccc(F)c1	-	0	-5.15	0	-	-
CCOC(=O)C1(CCOc2ccccc2)CCN(Cc2cccc(-n3cccn3)c2)CC1	0	0	0	0	25	0
CCOC(=O)C1CCCN(C(=O)N2CCOCC2)C1 (stereo unspecified)	0	0	0	0	25	0
O=C(Oc1ccc2c(=O)c(Oc3ccc4ccccc4c3)coc2c1)c1ccco1	0	0	-5.92	0	0	0
CN(C)S(=O)(=O)c1cccc(COC(=O)c2cnccn2)c1	0	0	0	0	0	0
O=C1c2ccc3c4c(ccc(c24)C(=O)N1CCCCO)C(=O)N(CCCCO)C3=O	0	-	0	-	-	110.7
O=C(CSc1ccc2c(c1)OCCO2)N1CCN(c2ccccc2)CC1	-	0	0	0	-	-
O=C1[C@@H](Oc2ccccc2)[C@@H](c2ccncc2)N1c1ccncc1	-	-	0	0	-	-
CCc1cc(/C(Cc2ccc3ccccc3n2)=N\O)c(O)cc1O	0	0	0	0	100	0
COc1ccc(NC(=O)c2cc([N+](=O)[O-])ccc2O)cc1	84.4	0	0	0	0	85.1
CC(C)Cn1c(N)c(C(=O)COC(=O)c2ccc3c(c2)OCCO3)c(=O)n(C)c1=O	0	0	0	0	0	0
CCCCCCCn1c2c(c(=N)c3c1CCC3)CCCC2	0	-	0	-	-	83
CC(C)n1nnnc1SCC(=O)c1ccc2c(c1)OCCO2	0	0	0	0	0	0
O=C(COc1cccc(NC(=O)c2cccs2)c1)c1ccc(F)cc1	0	0	0	0	0	0
CC(NC(=S)NC1CCC(C(C)(C)C)CC1)c1ccccc1 (stereo unspecified)	0	0	0	0	100	0
O=C(Nc1nc2ccc(Cl)cc2s1)C1CC1	-	0	0	0	0	0
CCc1ccc(NC(=O)CO/N=C(\C)c2cc3ccccc3o2)cc1	0	0	0	0	100	0
NC1=NC2=C(CCCC2)C2(CCCCC2)S1	0	0	0	0	0	77
SMILES	KLF5 inh	Jurkat NFkB inh	ANO1 activ	697 NFkB inh	TMEM16A inh	aSyn UTR inh
CCc1ccc(-c2nc(CSCC(=O)NCc3ccco3)c(C)o2)cc1	0	-	0	-	-	77.4
O=C(CCCn1c(=O)[nH]c2cc(Cl)ccc2c1=O)NC1CCCCCC1	0	0	0	0	25	0
Cc1ccc2c(c1)sc(=NC(=O)c1cccs1)n2C	0	0	0	0	0	85
CCCCCCCCSc1nnc(-c2ccc(OC)cc2)o1	0	0	0	0	0	111.2
Cc1cc(NC(c2cccnc2)c2ccc3cccnc3c2O)no1 (stereo unspecified)	0	0	0	0	0	77
CCOc1cc(-c2nc3ccccn3c2NCC2CCCO2)ccc1O (stereo unspecified)	0	0	0	0	0	0
CC(NC(=O)C1CCC(C(=O)NC(C)c2ccccc2)CC1)c1ccccc1 (stereo unspecified)	0	0	0	0	0	0
NC(=O)C1CCN(C(=O)c2cc(Cl)c3c(c2)OCCO3)CC1	-	0	0	0	-	-
O=C(c1ccccc1F)N1CCN(C(=O)C(c2ccccc2)c2ccccc2)CC1	0	0	0	0	0	0
COc1ccccc1CN1CC(C(=O)N(C)CCc2nc3ccc(F)cc3[nH]2)CCC1=O (stereo unspecified)	0	0	0	0	0	0
CCc1cc(C(=O)N(CC(C)C)c2c(N)n(Cc3ccccc3)c(=O)[nH]c2=O)sc1C	-	0	0	0	0	0
COc1ccc(C)cc1Nc1n[n+](-c2ccccc2)c(-c2c(OC)ccc3ccccc23)s1	-	0	0	0	100	-
Cc1ccccc1NC(=O)Nc1nc2ccc(S(C)(=O)=O)cc2s1	0	0	0	0	0	0
COC(=O)[C@]1(CC(C)C)N[C@H](c2ccc(-c3cccc(Cl)c3)cc2)[C@@H]2C(=O)N(C)C(=O)[C@@H]21	-	0	-8.6	0	0	0
Cc1c(Cl)sn(-c2ccc(Cl)cc2)c1=O	0	0	-14	0	-	-
CC1C=CCC2C(=O)N(c3cccc(C(=O)Nc4ccc(Br)cc4)c3)C(=O)C12 (stereo unspecified)	0	0	0	0	25	0
O=C(N/N=C(\Cc1ncc[nH]1)c1ccccc1)c1ccccc1	0	0	-	0	0	74
COc1cc2c(O)c3c(c(-c4ccc5c(c4)OCO5)c2cc1OC)C(=O)OC3	0	0	0	0	0	108
CN(C)CCN(C)Cc1c2ccccc2c(CN(C)CCN(C)C)c2ccccc12	0	0	-5.49	0	0	0
CCn1nnc2cc(C(=O)NCC(c3ccccc3OC)N(C)C)ccc21 (stereo unspecified)	0	0	0	0	0	0
N#C/C(=C\c1cn(Cc2cccc(F)c2)c2ccccc12)C(=O)NCc1ccco1	0	0	0	0	0	65
O=C(Cc1ccc(Br)c2ccccc12)N/N=C/c1ccccn1	0	0	0	0	25	0
CC1CCCC(C)N1C(=O)CN1C(=O)c2ccccc2S1(=O)=O (stereo unspecified)	-	0	0	0	-	-
CCOc1ccccc1NC(=O)CSc1nc2nc(-c3cccs3)cc(C(F)(F)F)c2c(=O)[nH]1	0	0	0	0	100	0
COc1cccc(N(CC(=O)NC2CCCCC2)C(=O)CCC(=O)Nc2nccs2)c1	0	0	0	0	0	0
SMILES	KLF5 inh	Jurkat NFkB inh	ANO1 activ	697 NFkB inh	TMEM16A inh	aSyn UTR inh
CCn1nc(C)cc1-c1nnc(Sc2ncc([N+](=O)[O-])s2)n1C	0	0	-9.8	0	0	0
Clc1ccc(CNc2nc(N3CCOCC3)nc(N3CCOCC3)n2)cc1	0	0	-7.64	0	0	0
O=C(Cc1ccc(F)cc1)N/N=C/c1ccccn1	0	0	0	0	0	0
CNC(=O)COc1ccc2oc3c(c2c1)CCCC3	0	0	0	0	0	0
CC1=C(C(=O)OC(C)C)C(c2coc3ccccc3c2=O)C2=C(CCCC2=O)N1 (stereo unspecified)	0	0	0	0	0	-
O=C(COc1ccc2c3c(c(=O)oc2c1)CCC3)N1CCCC1	0	0	0	0	0	0
Cc1ccc(NC(=O)CC(C)CC(=O)NCc2ccccc2)cc1Cl (stereo unspecified)	0	0	0	0	0	0
COc1ccc(C(=O)Nc2sc3c(c2C(=O)O)CC(C)(C)OC3)cc1	0	0	0	0	0	62.9
